The structures appear in SMILES notation. Records with an inconclusive call do not appear. Activity calls are given as the source filed them.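 Rule for the calls, unless noted: active = inhibition over a set limit, the all-compound mean plus 3 SD, in both replicate runs; inconclusive = over that limit in just one replicate run; inactive = at or under that limit in both runs.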

The nature of test [1]: reducers of endogenous Her2 protein level, primary screen, SKBR3 breast tumor cells, AlphaScreen, ATP viability (AID 461;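 active = Her2 level under about 52% in both replicate screens, with viability over 70% of control, limit read from the data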;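 for Her2 level: lower value means less Her2 protein in the cells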;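 for viability: percent of carrier control wells set as 100% viability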). The conditions noted are these: 18-24 h, measured here: SKBR3 viability, ATP luminescence, at 10 µM. (Bead proximity is the source of the signal in Alpha formats.)
Test [2] deals with Receptor tyrosine-protein kinase erbB-2 (Homo sapiens) (UniProt P04626). The test is described as above. The conditions noted are these: 18-24 h, at 10 µM, stronger effect = lower value.
Sequence of Receptor tyrosine-protein kinase erbB-2 (Homo sapiens) (P04626 whole entry, looked up): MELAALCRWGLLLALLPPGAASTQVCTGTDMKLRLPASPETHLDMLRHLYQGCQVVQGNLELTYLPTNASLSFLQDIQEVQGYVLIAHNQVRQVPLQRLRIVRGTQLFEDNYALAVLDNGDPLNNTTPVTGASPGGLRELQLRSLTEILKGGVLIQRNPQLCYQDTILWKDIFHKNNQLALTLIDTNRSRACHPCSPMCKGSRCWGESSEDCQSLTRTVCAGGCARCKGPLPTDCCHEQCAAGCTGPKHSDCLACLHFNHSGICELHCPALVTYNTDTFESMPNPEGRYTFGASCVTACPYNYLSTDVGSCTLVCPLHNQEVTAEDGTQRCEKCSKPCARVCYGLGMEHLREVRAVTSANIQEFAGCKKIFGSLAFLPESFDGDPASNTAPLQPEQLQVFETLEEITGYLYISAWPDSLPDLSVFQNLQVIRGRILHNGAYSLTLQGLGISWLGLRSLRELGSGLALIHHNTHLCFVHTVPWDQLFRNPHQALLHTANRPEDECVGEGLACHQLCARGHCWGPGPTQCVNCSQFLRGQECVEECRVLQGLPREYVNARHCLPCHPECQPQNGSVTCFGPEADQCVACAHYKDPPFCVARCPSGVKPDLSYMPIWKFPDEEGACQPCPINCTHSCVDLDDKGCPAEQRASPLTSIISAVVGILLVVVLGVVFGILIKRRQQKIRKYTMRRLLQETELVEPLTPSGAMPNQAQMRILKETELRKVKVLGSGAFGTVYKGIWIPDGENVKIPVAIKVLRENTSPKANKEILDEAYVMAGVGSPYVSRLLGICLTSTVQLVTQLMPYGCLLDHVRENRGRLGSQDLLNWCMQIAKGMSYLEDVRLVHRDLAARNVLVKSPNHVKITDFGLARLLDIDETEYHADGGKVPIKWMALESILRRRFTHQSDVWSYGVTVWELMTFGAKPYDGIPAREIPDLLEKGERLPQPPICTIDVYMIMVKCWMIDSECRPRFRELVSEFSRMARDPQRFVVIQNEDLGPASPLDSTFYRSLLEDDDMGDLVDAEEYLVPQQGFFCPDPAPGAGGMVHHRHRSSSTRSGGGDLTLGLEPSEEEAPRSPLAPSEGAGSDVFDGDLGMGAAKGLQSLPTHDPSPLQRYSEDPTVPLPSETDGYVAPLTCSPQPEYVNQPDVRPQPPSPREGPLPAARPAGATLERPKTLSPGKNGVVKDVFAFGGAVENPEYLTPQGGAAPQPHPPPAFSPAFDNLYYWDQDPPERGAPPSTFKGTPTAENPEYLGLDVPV
Test [3] in a line: SK-BR-3 cell growth inhibitors, pilot screen, 24 h, human (AID 572;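 active = viability at or below 10% of carrier control in both of two separate runs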;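 note: compound exposure lasted between 18 and 24 h rather than exactly 24 h; 100% = carrier-treated control wells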). The following applies: SK-BR-3 viability, CellTiter-Glo luminescence, at 10 µM, stronger effect = lower value. A general note: ATP-based viability assays read luminescence as a measure of living cells.
Test [4] is described as follows: HUVEC growth inhibition – cell-based, human, primary screen (AID 575;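 active = viability at or below 30% in both replicate assays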;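 note: 100% = median of untreated cell wells with 0.1% DMSO on each plate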). The conditions noted are these: HUVEC proliferation, CellTiter-Glo luminescence, 72 h; at 10 µM; stronger effect = lower value.
Test [5] is described as follows: growth inhibitors of H69AR lung tumor, primary screen, human, duplicate replicates (AID 580;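 active = viability at or under a set limit in both replicates, limit being median viability minus 3 SD, cut at about 48% in these data, passing the limit was not always enough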;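 note: 100% = mean luminescence of untreated wells and 0% = no signal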). The conditions noted are these: H69AR lung tumor cells viability, ATP luminescence, 72 h; at 10 µM; stronger effect = lower value.
A short description of test [6]: reversal of MRP1-mediated doxorubicin resistance, pilot screen, H69AR cells, doxorubicin co-treatment (AID 601;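 active = viability loss from added drug above about 55%, and viability with drug at most 40%, in both replicates, limit read from the data, passing the limit was not always enough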). The following applies: CellTiter-Glo, 72 h, at 10 µM; for differential viability (reversal): stronger effect = higher value.
The nature of test [7]: 384-well plate pilot, post-Golgi transport modulator project, inhibition of yeast transport mutant growth (AID 636; in the data active = inhibition above about 31%). The conditions noted are these: absorbance 615 nm, about 18 h, stronger effect = higher value.
Test [8] is described as follows: growth suppression of yeast trafficking mutant, preliminary HTS, modulators of trafficking downstream of Golgi apparatus project, 1536-format plate, OD 615 nm (AID 637; in the data active = inhibition above about 30%). The conditions noted are these: yeast transport mutant growth, absorbance 615 nm, 18 h; stronger effect = higher value.
The nature of test [9]: OD615 S. cerevisiae growth inhibition, permissive medium, pilot counter-assay, permissive growth control for S. cerevisiae lifespan shortening project (AID 705;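 active = growth inhibition above 25% in both replicates, a cutoff set 3 SD above the mean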). The following applies: OD615, 24 h, at 10 µM, stronger effect = higher value.
A short description of test [10]: Restrictive medium S. cerevisiae growth inhibition, OD615, pilot screen of yeast lifespan reduction project, restrictive growth control (AID 706;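 active = growth inhibition above a set limit, 3 SD over mean compound inhibition, in both replicates, cut at about 43% in these data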;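 note: modified DeaD lifespan yeast strain shifted to restrictive glucose medium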). The conditions noted are these: OD615, 48 h, at 10 µM, stronger effect = higher value.
Test [11] is described as follows: viability gain of MRP-1-high H69AR cells under doxorubicin, pilot screen, MRP-1 activator project, CellTiter-Glo, duplicate (AID 807;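 active = viability increase at or above a cutoff of the median across tested compounds plus 3 SD, cut at about 8.5% in these data, passing the limit was not always enough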;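 note: compound pretreatment 18-22 h then 72 h combined with doxorubicin; 0% = doxorubicin alone and 100% = vehicle without doxorubicin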). The conditions noted are these: H69AR viability with doxorubicin, CellTiter-Glo luminescence; at 10 µM; stronger effect = higher value.
Test [12] is described as follows: growth suppression of beta-catenin knockout HCT116, pilot screen, human colon tumor cells (AID 823;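 active = cell viability at or below a set limit in both duplicate runs, the limit being the all-compound median minus 4 SD, cut at about 23% in these data, passing the limit was not always enough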;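 note: 0% = wells killed by 20 µM Hyamine and 100% = untreated DMSO cell wells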). The following applies: CellTiter-Glo, 60 h, at 10 µM, stronger effect = lower value.
A short description of test [13]: growth suppression of PTEN-deleted HCT116, pilot screen, cell-based, HCT116 clonal line, CellTiter-Glo (AID 824;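 active = viability at or below 27.92% in each of two runs, the all-compound median minus 4 SD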;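 note: 0% = 20 µM Hyamine control and 100% = vehicle cell control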). The following applies: 60 h, at 10 µM, stronger effect = lower value.
Test [14] in a line: inhibitors of the yeast RAM network, pilot screen, dse1pr::URA3 reporter, 5-FOA selection (AID 869).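 Note: 0% = DMSO wells with no growth and 100% = 10 µM 1-NA-PP1 with full growth; RAM network block rescues cells from 5-FOA so hits raise OD615 growth.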 The following applies: S. cerevisiae dse1pr::URA3 5-FOA growth, OD615, 2 d; at 10 µM; stronger effect = higher value; strain carries analog-sensitive mutant Cbk1 kinase.
A short description of test [15]: RAM signaling pathway blockade in yeast – S. cerevisiae, Pdr1DBD-CYC8 efflux-inhibited sensitized strain, primary screen (AID 1298;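 active = RAM network inhibition above 8.4% in each of two replicates, 3 SD over the compound average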;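 note: 0% = DMSO untreated cells without growth and 100% = 10 µM 1-NA-PP1 full growth; higher means more yeast growth rescued from 5-FOA killing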). The conditions noted are these: S. cerevisiae cbk1-as DSE1-URA3 strain, 5-FOA growth OD615, 2 d; at 50 µM; stronger effect = higher value.
Setting [16] is: H69AR cells + 2 uM doxorubicin, measured here: viability with 2 uM doxorubicin, stronger effect = lower value.
Where [17] appears, read: H69AR cells, compound alone cytotoxicity.

As a reminder, the viability is a read-out of living cells in per cent, often relative to untreated cells. Usually inhibition stands for the relative decrease from the control value, in per cent. Regarding `COc1ccc(OC)c(C2CC(=O)NC(SC)=C2C#N)c1` (stereo not given), the viability in test [1] was 102%; in test [3] it was 102% (inactive); in test [4], 83.1% (inactive); in test [5], 94.3% (inactive); in test [6] (setting [16]) it was 82.8%; in [6] (setting [17]), 94.3%. For the same compound, the figures for the viability in test [12] and in test [13] were 104% (inactive) and 92.6% (inactive), respectively. The Her2 level in test [2] is 94% (inactive). Besides, the differential viability (reversal) in test [6] (H69AR cells + 2 uM doxorubicin) is 11.6% (inactive). The results for the inhibition in [7], in test [8] and in test [14] were -5.33% (inactive), -9.02% (inactive) and -0.015% (inactive), respectively. In addition, the growth inhibition is -11.4% (inactive) in test [9] and -5.61% (inactive) in test [10]. The viability increase in [11] was 0.31% (inactive). Besides, in test [15], the RAM network inhibition was 2.19% (inactive).
For `CCc1cc(=O)n2[nH]c(C)c(-c3ccccc3OC)c2n1`, the viability in [1] is 80.5%; in test [3], 80.5% (inactive); in [4], 91.3% (inactive); in test [5], 100% (inactive); in [6] (setting [16]) it was 95%; in [6] (setting [17]) it was 100%. The viability in test [12] is 98.6% (inactive); in [13] it was 105% (inactive). For the same compound, the Her2 level in [2] is 106% (inactive). In test [6] (H69AR cells + 2 uM doxorubicin), the differential viability (reversal) is 5.22% (inactive). Moreover, the inhibition in test [7] is 0.13% (inactive); in test [8], -6.83% (inactive); in test [14] it was 2.31% (inactive). In addition, the results for the growth inhibition in test [9] and in test [10] were -1.09% (inactive) and 0.365% (inactive), respectively. In test [11], the viability increase is -3.04% (inactive). The RAM network inhibition in test [15] was 1.78% (inactive).
Turning to `CCOC(=O)Cn1ncc(-c2ccccc2)c1N`, the viability was 101% in test [1]; 101% (inactive) in [3]; 102% (inactive) in [4]; 93% (inactive) in test [5]; 86% in test [6] (setting [16]); 93% in test [6] (setting [17]). Further, the viability in test [12] was 100% (inactive); in test [13] it was 94.5% (inactive). For the same compound, the Her2 level in test [2] was 72% (inactive). Also, in [6] (H69AR cells + 2 uM doxorubicin), the differential viability (reversal) is 7.02% (inactive). Further, the results for the inhibition in test [7], in [8] and in test [14] were -7.95% (inactive), -1.43% (inactive) and 1.83% (inactive), respectively. In addition, the growth inhibition in test [9] is 2.3% (inactive); in [10] it was -2.13% (inactive). Besides, in [11], the viability increase is 0.83% (inactive). Besides, the RAM network inhibition in test [15] was 2.21% (inactive).
As to `CCN(CC)C(=O)C1CCCc2c1[nH]c1ccc(Cl)cc21` (stereo not given), the viability was 102% in test [1]; 102% (inactive) in test [3]; 67.1% (inactive) in [4]; 76.6% (inactive) in [5]; 70.6% in test [6] (setting [16]); 76.6% in test [6] (setting [17]). Also, the viability in [12] was 66.5% (inactive); in test [13], 60.8% (inactive). In addition, the Her2 level in test [2] was 91% (inactive). The differential viability (reversal) in [6] (H69AR cells + 2 uM doxorubicin) is 5.98% (inactive). Besides, the inhibition in [7] is 8.13% (inactive); in test [8], 44% (active); in [14], 0.455% (inactive). For the same compound, the growth inhibition in [9] was -16% (inactive); in [10], -4.67% (inactive). For the same compound, the viability increase in test [11] was -4.93% (inactive). Also, the RAM network inhibition in test [15] was 1.57% (inactive).
As for `CCN1CCN(C(=O)c2cn(CC)c3ccc(S(=O)(=O)N(C)C)cc3c2=O)CC1`, the viability is 85.5% in test [1]; 85.5% (inactive) in [3]; 100% (inactive) in [4]; 107% (inactive) in test [5]; 96.5% in test [6] (setting [16]); 107% in test [6] (setting [17]). In addition, the viability was 101% (inactive) in test [12] and 93.7% (inactive) in test [13]. Also, in test [2], the Her2 level was 104% (inactive). In test [6] (H69AR cells + 2 uM doxorubicin), the differential viability (reversal) was 11% (inactive). Further, the inhibition in test [7] was 0% (inactive); in test [8] it was -1% (inactive); in [14] it was 2.08% (inactive). Besides, the results for the growth inhibition in test [9] and in test [10] were -7.52% (inactive) and -18% (inactive), respectively. Moreover, the viability increase in test [11] was -2.35% (inactive). Further, the RAM network inhibition in test [15] is -1.09% (inactive).
